Test results from PubChem BioAssay (NCATS).
Results filed as inconclusive are left out. Calls of active or inactive are those of the source. Calls come from the whole dose curve; as a rule, active = well fitted curve in either direction with a large enough effect (not every such curve was filed as active); inconclusive = small, poorly fitted or top-dose-only effect, or another doubt; inactive = flat fitted curve, though single readings scatter.

Target: Mitogen-activated protein kinase 10 (Mus musculus) (UniProt Q61831)
Assay: JNK3 AlphaScreen Assay (AID 530);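 note: kinase came from lysate of stimulated human HepG2 cells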
Conditions: JNK3 lysate, c-Jun phosphorylation; series mostly up to 57.1 µM; activity change, negative = inhibition: at the top concentration
Excerpt: NIH Chemical Genomics Center [NCGC]
NIH Molecular Libraries Screening Centers Network [MLSCN]
The c-jun N-terminal kinase (JNK) family are serine/threonine protein kinases that phosphorylate c-jun, a component of the transcription factor […] (AP-1). JNK kinases are members of the mitogen-activated protein kinase family including the extracellular regulated kinases and p38 kinases. Three JNK genes (JNK 1, 2, and 3) have been identified in humans so far. JNK1 and JNK2 have a broad distribution and JNK3 is primarily found in neuronal tissues and cardiac myocytes.
JNK3 has been under consideration as a target for the treatment of neurodegenerative disorders. […] JNK pathway is also involved in pathological process in a mouse model of Parkinson's disease (Xia et al., 2001).
Given these potential tissue distributions and links to neuroprotection, JNK3 inhibitors should provide useful investigational tools to study the role of this kinase in several diseases including, arthritis, stroke, myocardial infarction, ischemic injury and Parkinson's disease.
A homogeneous AlphaScreen is developed to measure the activity of JNK3. AlphaScreen is a two bead-based proximity-dependent chemical energy transfer luminescent assay platform. The phosphorylation of a biotinylated c-jun substrate by JNK3 can be detected with an antibody raised against phosphorylated c-jun. This process brings streptavidin donor beads and Protein-A acceptor beads to within a proximity range of <200 nm, and subsequently lead a chemical luminescent reaction upon exciting donor beads with 680 nm laser excitation light. Inhibition of JNK3 activity by small molecules and subsequent decrease in the antibody binding to biotinylated c-jun could attenuate or abolish this chemical luminescent reaction.
Yang DD, Kuan CY, Whitmarsh AJ, Rincon M, Zheng TS, Davis RJ, Rakic P and Flavell RA (1997) Absence of excitotoxicity-induced apoptosis in the hippocampus of mice lacking the Jnk3 gene. Nature 389:865-870. [PMID: 9349820]
Herdegen T, Claret FX, Kallunki T, Martin-Villalba A, Winter C, Hunter T, and Karin M (1998) Lasting N-terminal phosphorylation of c-Jun and activation of c-Jun N-terminal kinases after neuronal injury. J.Neurosci. 18:5124-5135. [PMID: 9651196]
Xia XG, Harding T, Weller M, Bieneman A, Uney JB and Schulz JB (2001) Gene transfer of the JNK interacting protein-1 protects dopaminergic neurons in the MPTP model of Parkinson's disease. Proc.Natl.Acad.Sci.U.S.A. 98:10433-10438.
NCGC Assay Protocol Summary:
GST-cJun (1-79) (Stratagene, La Jolla CA, #205145) was biotnylated by PerkinElmer (PerkinElmer-BioSignalInc. Montreal, Canada) and was detectable by the streptavidin Donor beads. Anti-(phospho)cJun (Ser73) antibody was from UpState (Charlottesvilles, VA, #06-659). JNK3-containing lysates were generated from HepG2 cells and pre-activated by interleukin1-beta and tumor necrosis factor alpha. All reagents were stored at -20 C before using. Phosphorylated biotinylated-GST-cJun was recognized by Anti-(phospho)cJun (Ser73) antibody and this process brings acceptor and donor beads together. Therefore JNK3 phosphorylation of cJun can be measured by Alpha reading by EnVision (PerkinElmer, Boston, MA).
The composition of kinase buffer was (in mM) 20 tris- HCl (pH 7.6) 10 MgCl2, 1 DTT, and 0.1 Na3VO4 and 0.01% Tween-20. Beads were diluted in detection buffer containing (in mM) 20 tris-HCl (pH 7.7), 20 NaCl and 80 EDTA and 0.3% BSA. The assay was performed at room temperature. All compounds were screened as titrations from 0.6 nM to 46 uM final concentration. The assay was performed in 1536-well format (white solid bottom and untreated) as follows:
Sequence,Parameter,Value,Description
1,Reagent,3 uL,Biotin-GST-cJun, Anti-(phospho)cJun and pre-activated JNK3-containing lysates
2,Compound,23 nL,Final concentration was 0.6nM to 46uM
3,Time,15 minutes,Room Temperature
4,Reagent,1 uL,ATP final concentration 10uM
6,Reagent,0.5 uL,2ng/well bead mixture
[…]
% is set by controls: 0 for no effect and ±100 for the full control effect.

Activity change, negative = inhibition, inactive:
C/C(=C\COc1cc(=O)[nH]c2ccccc12)CC[C@@H](O)C(C)(C)O 16.9%, CCCC[C@@H]1C[C@H]1C(NC(=O)c1ccccc1)c1ccc(Cl)cc1 (stereo not given in full) 13.3%, CC[C@]1(O)C[C@H]2CN(CCc3c([nH]c4ccccc34)[C@](C(=O)OC)(c3cc4c(cc3OC)N(C)[C@@H]3[C@](O)(C(=O)OC)[C@H](OC(C)=O)[C@]5(CC)C=CCN6CC[C@]43[C@@H]65)C2)C1 20.7%, CC(=O)N1CC2(CC2)CC1c1ccccc1 (stereo not given) 4.57%, C=C(CC1([C@@H](NP(=O)(c2ccccc2)c2ccccc2)[C@H]2C[C@@H]2CCCC)CC1)c1cccc(OC)c1 2.59%, CC1(C)C(=O)C(c2ccccc2)=C2CN3C(=O)N(CCc4ccccc4)C(=O)C3(Cc3ccc(C(F)(F)F)cc3)C=C21 (stereo not given) -10.8%, C[C@@H](C(=O)NCCc1c[nH]c2ccccc12)[C@H]1C[C@]1(C)[C@H](NC(=O)OCc1ccccc1)c1ccccc1 -5.96%, C[C@H](CO)NC(=O)[C@@H]1C[C@H]1[C@@H](NP(=O)(c1ccccc1)c1ccccc1)c1ccccc1 1%, CCCN(CCc1ccccc1)[C@H]1CCc2c(O)cccc2C1 -22.5%, COc1ccc(-c2cc(=O)c3ccc(O)cc3o2)cc1 -5.39%, COC(=O)[C@@H]1C[C@H]1[C@@H](NC(=O)Oc1ccc(F)cc1)c1ccccc1 5.09%, NC(=S)c1ccc[n+]([C@@H]2O[C@@H](COP(=O)([O-])OP(=O)(O)OC[C@@H]3O[C@@H](n4cnc5c(N)ncnc54)[C@@H](OP(=O)(O)O)[C@H]3O)[C@@H](O)[C@H]2O)c1 10.7%, CC(C)C[C@@H](CC(=O)N[C@@H](CCCN)CC(=O)N[C@@H]1CCNC[C@H]1C(=O)N[C@H](CC(=O)N[C@@H](CCC(=O)O)CC(=O)O)CC(C)C)NC(=O)[C@@H]1CCCC[C@H]1N -19.7%, C[C@@H](C(=O)NCc1ccc(S(C)(=O)=O)cc1)[C@@H]1C[C@@]1(C)[C@@H](NC(=O)OCc1ccccc1)c1ccccc1 1.57%, O=C(N[C@@H](c1ccccc1)[C@@H]1C[C@H]1C(=O)O)OCc1ccccc1 -2.31%, NCCC[C@@H](CC(=O)N[C@@H]1CCNC[C@H]1C(=O)N[C@H](CC(=O)N[C@@H](CCC(=O)O)CC(=O)O)Cc1ccccc1)NC(=O)C[C@H](CO)NC(=O)[C@@H]1CCCC[C@H]1N -6.75%, CCC/C=C(\CCC)C(NS(=O)(=O)c1cccc2cccnc12)c1ccc(-c2ccccc2)cc1 (stereo not given) 11%, COc1ccc([C@@H]2CC(=O)c3c(O)cc(O[C@@H]4O[C@@H](CO[C@@H]5O[C@@H](C)[C@@H](O)[C@@H](O)[C@H]5O)[C@@H](O)[C@@H](O)[C@H]4O)cc3O2)cc1O 14.6%, C=C[C@@](C)(O)CC[C@H]1[C@]2(C)CCCC(C)(C)[C@H]2CC[C@]1(C)O -5.42%, CCCC[C@H]1C[C@@H]1[C@@H]1N(P(=O)(c2ccccc2)c2ccccc2)C[C@@](O)(c2ccccc2)CC12CC2 -8.07%, C[C@@](Cc1ccccc1)(NC(=O)CN)c1ccccc1 19.2%, CC(C)c1cccc2nc3c(c([Si](C)(C)C(C)(C)C)c12)Cn1c-3cccc1=O 18.1%, CCCC/C=C/C(NC(=O)c1ccc(-c2ccccc2)cc1)c1ccccc1 (stereo not given) -0.854%, O=C(Nc1ccc2ccccc2c1)[C@@H]1C[C@H]1[C@@H](NP(=O)(c1ccccc1)c1ccccc1)c1ccccc1 -7.14%, Cc1ccc(CNC(=O)[C@H]2C[C@@H]2[C@H](NP(=O)(c2ccccc2)c2ccccc2)c2ccccc2)c(F)c1F 0.978%, COC(=O)[C@@]1(Cc2ccc(OC)cc2)[C@H]2c3cc(C(=O)N4CCCC4)n(Cc4c(CO)[nH]cc(C)c4=O)c3C[C@H]2CN1C(=O)c1ccccc1 -8.85%, CNc1cc(OC)c(C(=O)N[C@@H]2CCN(Cc3ccccc3)[C@H]2C)cc1Cl -9.75%, CCC[C@@H]1C[C@@]1(CCC)C(NC(=O)c1ccccc1)c1cccc(Cl)c1 (stereo not given in full) 5.71%, C#CCCCC(=O)Nc1ccccc1 -0.154%, N=C1[C@@H](O)[C@]2(I)c3ccccc3N3C(=N)[C@H](O)[C@@H]4c5ccccc5N1[C@@H]4[C@@H]32 -25.9% [at 11.4 µM], COc1cc2nc(N3CCN(C(=O)[C@H]4COc5ccccc5O4)CC3)nc(N)c2cc1OC -3.32%, O=C(NC[C@@H]1CCCCN1)c1cc(OCC(F)(F)F)ccc1OCC(F)(F)F -1.17% [at 25.6 µM], COC(=O)[C@@]1(Cc2ccc(F)cc2)[C@H]2c3cc(C(=O)N(C)C)n(Cc4ccc(C)c(F)c4F)c3C[C@H]2CN1C(=O)c1ccccc1 -20.9%, O=c1cc(-c2ccccc2O)oc2c1ccc1ccccc12 -15.4%, Cc1cc(CNC(=O)[C@H]2C[C@@H]2[C@H](NP(=O)(c2ccccc2)c2ccccc2)c2ccccc2)nn1C -0.478%, COc1ccc(COC2OC[C@]3(C)[C@H]4C5=C(CN3C(=O)OC(C)(C)C)[C@H](C)C(CO)C(CO)C5CC[C@@H]24)cc1 (stereo not given in full) 5.88%, COC(=O)[C@H](C)[C@@H]1C[C@@]1(C)[C@@H](NC(=O)OCc1ccccc1)c1ccccc1 29.6%, C=C1C[C@@]23C[C@]1(O)CC[C@@H]2[C@]12C=C[C@@H](O)[C@@](C)(C(=O)O1)[C@@H]2[C@@H]3C(=O)O 16.8%, Cc1c2c(nc3ccccc13)-c1cccc(=O)n1C2 -3.09%, OCc1ccncc1.OCc1ccncc1.[Cl][Pt]([Cl])([Cl])[Cl] 0.578% [at 11.4 µM]
